# Laboratory results: ChEMBL document CHEMBL3988442, “University of Dundee, Small-Polar-MMV Screening Library” (2021)
# Where “and” joins values, the source holds several entries; their conditions need not be identical. Equal entries are not always repeated. For some assays here: Measured potencies and affinities stand elsewhere.
# How the values were obtained:
# [1] = target: Protein translocase subunit SecA (Escherichia coli (strain K12)) (UniProt P10408); assay: Assay to Identify E. coli SecA ATPase Inhibitors; type: functional; parameters: scale not given: direction of the effect not stated beside the values; details: 30 µM
# [2] = target: T1, Ubiquitin-activating enzyme e1, putative (Leishmania donovani (strain BPK282A1)) (UniProt E9BSI1); assay: Leishmania donovani Ubiquitin Activating Enzyme (LdE1); type: functional; parameters: scale not given: direction of the effect not stated beside the values; details: 30 µM
# T1 sequence (whole entry): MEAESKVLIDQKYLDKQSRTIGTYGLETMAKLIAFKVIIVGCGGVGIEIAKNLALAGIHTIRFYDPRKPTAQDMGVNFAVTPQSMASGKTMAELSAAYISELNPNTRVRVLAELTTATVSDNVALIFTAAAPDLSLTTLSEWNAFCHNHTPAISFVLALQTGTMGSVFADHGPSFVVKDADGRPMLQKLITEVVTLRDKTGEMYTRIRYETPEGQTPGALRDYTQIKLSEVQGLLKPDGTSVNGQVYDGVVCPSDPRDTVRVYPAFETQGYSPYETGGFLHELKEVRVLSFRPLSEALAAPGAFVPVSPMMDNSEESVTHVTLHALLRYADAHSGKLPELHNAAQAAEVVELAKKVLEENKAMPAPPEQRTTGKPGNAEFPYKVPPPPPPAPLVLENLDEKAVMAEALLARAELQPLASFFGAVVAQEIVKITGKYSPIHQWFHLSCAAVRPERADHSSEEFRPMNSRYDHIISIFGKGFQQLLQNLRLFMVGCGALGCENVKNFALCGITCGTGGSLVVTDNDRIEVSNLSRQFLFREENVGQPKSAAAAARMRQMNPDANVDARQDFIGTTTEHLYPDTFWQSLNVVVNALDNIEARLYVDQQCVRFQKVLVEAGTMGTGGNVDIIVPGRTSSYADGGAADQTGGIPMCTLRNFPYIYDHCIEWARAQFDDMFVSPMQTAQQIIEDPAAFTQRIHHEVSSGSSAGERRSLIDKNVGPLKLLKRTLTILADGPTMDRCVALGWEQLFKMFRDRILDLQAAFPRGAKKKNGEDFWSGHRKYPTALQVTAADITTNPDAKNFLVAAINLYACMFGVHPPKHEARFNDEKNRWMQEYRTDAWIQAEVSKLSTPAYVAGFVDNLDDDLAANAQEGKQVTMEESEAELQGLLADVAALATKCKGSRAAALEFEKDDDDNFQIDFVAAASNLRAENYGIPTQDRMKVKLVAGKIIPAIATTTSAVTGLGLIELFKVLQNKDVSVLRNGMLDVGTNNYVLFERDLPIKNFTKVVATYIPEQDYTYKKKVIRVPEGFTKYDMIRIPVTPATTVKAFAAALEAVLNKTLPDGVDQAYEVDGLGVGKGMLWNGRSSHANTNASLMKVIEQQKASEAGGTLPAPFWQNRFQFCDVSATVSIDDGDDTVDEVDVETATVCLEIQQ
# [3] = target: T2, Aspartate--tRNA(Asp/Asn) ligase (Mycobacterium tuberculosis (strain ATCC 25618 / H37Rv)) (UniProt P9WFW3); assay: Assay for Asp RNA synthetase-1 from Mycobacterium tuberculosis; type: functional; parameters: scale not given: direction of the effect not stated beside the values; details: 30 µM; also: in the data most compounds retested in dose-response had high values
# T2 sequence (whole entry): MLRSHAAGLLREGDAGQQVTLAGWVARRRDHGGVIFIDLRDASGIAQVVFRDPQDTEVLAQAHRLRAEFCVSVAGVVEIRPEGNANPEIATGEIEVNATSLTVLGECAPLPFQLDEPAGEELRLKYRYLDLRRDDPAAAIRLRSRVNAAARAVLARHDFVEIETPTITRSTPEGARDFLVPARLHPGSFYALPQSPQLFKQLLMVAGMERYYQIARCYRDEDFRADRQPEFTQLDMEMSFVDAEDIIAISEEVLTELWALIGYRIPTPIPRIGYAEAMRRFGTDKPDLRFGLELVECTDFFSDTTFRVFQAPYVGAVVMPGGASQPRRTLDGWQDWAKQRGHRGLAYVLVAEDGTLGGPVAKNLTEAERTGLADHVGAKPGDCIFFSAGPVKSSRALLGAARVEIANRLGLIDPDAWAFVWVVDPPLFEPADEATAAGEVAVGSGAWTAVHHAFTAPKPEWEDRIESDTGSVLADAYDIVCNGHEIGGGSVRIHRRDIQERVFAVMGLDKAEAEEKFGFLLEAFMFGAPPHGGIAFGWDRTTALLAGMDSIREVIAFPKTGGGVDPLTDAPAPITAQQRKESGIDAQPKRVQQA
# [4] = target: AMP-activated protein kinase, AMPK (Homo sapiens) (UniProt P54646+O43741+P54619+Q9UGJ0+Q9Y478+Q13131+Q9UGI9); assay: AMP-dependent Kinase enzyme assay. An in vitro enzyme assay that detects ADP turnover that is directly proportional to AMPK activity. This uses naive AMPK that is activated during the assay with MK-8722; type: functional; parameters: scale not given: direction of the effect not stated beside the values; details: 30 µM
# [5] = target: Sialic acid-binding Ig-like lectin 9 (Homo sapiens) (UniProt Q9Y336); assay: Hs-Siglec9 ALPHAscreen SOP 20170721; parameters: scale not given: direction of the effect not stated beside the values; details: 10 µM
# [6] = test system: Trypanosoma cruzi; assay: Trypanosoma cruzi phosphomannomutase and mannose-1-phosphate guanylyltransferase assay; type: functional; parameters: scale not given: direction of the effect not stated beside the values; details: 10 µM
# [7] = target: T3, Arginase-2, mitochondrial (Homo sapiens) (UniProt P78540); assay: in vitro enzyme assay to detect the production of urea directly proportional to the activity of Arginase II; type: functional; parameters: scale not given: in the data most compounds retested in dose-response had high values; details: 33.3 µM
# T3 sequence (whole entry): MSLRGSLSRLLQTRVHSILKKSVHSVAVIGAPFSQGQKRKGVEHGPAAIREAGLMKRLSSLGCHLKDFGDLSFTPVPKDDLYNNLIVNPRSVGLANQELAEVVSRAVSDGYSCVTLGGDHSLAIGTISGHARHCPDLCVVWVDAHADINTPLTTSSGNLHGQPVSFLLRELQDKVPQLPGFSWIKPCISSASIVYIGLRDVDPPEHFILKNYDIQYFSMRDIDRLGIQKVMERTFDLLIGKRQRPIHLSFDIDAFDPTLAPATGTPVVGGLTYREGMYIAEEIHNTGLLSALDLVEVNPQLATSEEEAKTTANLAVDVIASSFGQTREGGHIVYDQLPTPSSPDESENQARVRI
# [8] = target: T4, Proteasome subunit beta (Trypanosoma cruzi) (UniProt O96673); assay: Trypanosoma cruzi proteasome chymotrypsin-like activity (TcProtChymo) assay.; type: functional; parameters: scale not given: in the data most compounds retested in dose-response had high values; details: 9.37 µM
# T4 sequence (whole entry): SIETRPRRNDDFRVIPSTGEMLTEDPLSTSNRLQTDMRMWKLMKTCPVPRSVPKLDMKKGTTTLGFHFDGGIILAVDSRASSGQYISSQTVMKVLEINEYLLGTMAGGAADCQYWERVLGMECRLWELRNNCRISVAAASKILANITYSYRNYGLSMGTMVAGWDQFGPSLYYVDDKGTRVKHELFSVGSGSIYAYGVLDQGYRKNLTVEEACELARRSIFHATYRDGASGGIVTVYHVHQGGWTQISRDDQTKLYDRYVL
# [9] = species: Homo sapiens; assay: To identify inhibition of the IFN signalling (Jak-Stat) pathway via expression of an eGFP reporter gene under the control of an IFN-stimulated response element (ISRE) containing MxA promoter.; type: functional; parameters: scale not given: direction of the effect not stated beside the values; details: 30 µM
# [10] = target: Shiga toxin 2 (Escherichia coli O157:H7) (UniProt P09385+P09386); assay: E. coli 0.157:H7 Shiga Toxin SOP - stx2 screening assay; type: functional; parameters: scale not given: direction of the effect not stated beside the values; details: 30 µM
# [11] = target: T5, Tyrosyl-tRNA synthetase, putative (Trypanosoma cruzi (strain CL Brener)) (UniProt Q4DSP6); assay: Trypanosoma cruzi tyrosyl tRNA synthetase (TcYRS) _High Tyrosine SOP; type: functional; parameters: scale not given: in the data most compounds retested in dose-response had high values; details: 30 µM
# T5 sequence (whole entry): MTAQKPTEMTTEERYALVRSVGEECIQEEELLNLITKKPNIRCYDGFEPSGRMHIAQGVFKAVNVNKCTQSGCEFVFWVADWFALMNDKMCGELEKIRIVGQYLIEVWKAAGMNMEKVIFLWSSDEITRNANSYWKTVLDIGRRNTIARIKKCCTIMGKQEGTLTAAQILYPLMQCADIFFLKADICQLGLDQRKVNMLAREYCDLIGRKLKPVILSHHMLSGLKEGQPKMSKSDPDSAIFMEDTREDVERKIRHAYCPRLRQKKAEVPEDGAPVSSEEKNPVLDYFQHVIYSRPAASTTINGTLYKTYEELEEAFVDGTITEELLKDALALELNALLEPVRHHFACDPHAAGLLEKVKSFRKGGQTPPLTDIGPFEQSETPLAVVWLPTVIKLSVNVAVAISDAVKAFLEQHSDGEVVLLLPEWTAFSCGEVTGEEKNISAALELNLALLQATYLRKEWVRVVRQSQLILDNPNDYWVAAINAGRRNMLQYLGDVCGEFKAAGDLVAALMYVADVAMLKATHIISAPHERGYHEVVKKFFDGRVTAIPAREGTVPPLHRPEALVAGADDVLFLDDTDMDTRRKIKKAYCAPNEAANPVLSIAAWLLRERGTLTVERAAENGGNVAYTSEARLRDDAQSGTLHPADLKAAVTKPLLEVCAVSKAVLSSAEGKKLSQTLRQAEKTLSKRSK
# [12] = target: T5, Tyrosyl-tRNA synthetase, putative (Trypanosoma cruzi (strain CL Brener)); assay: Trypanosoma cruzi tyrosyl tRNA synthetase (TcYRS) SOP; type: functional; parameters: scale not given: direction of the effect not stated beside the values; details: 30 µM
# [13] = target: Chromo domain-containing protein 1 (Saccharomyces cerevisiae (strain ATCC 204508 / S288c) (Baker's yeast)) (UniProt P32657); assay: ScCHD-1 Enzyme Inhibition Assay; type: functional; parameters: scale not given: in the data most compounds retested in dose-response had high values; details: 30 µM
# [14] = target: T6, Methionyl-tRNA synthetase, putative (Leishmania donovani (strain BPK282A1)) (UniProt E9BF75); assay: Leishmania donovani Methionine tRNA synthetase (LdMetRS):v7. Dose response assay; type: functional; parameters: conc 80 nM, time 150 minutes
# T6 sequence (whole entry): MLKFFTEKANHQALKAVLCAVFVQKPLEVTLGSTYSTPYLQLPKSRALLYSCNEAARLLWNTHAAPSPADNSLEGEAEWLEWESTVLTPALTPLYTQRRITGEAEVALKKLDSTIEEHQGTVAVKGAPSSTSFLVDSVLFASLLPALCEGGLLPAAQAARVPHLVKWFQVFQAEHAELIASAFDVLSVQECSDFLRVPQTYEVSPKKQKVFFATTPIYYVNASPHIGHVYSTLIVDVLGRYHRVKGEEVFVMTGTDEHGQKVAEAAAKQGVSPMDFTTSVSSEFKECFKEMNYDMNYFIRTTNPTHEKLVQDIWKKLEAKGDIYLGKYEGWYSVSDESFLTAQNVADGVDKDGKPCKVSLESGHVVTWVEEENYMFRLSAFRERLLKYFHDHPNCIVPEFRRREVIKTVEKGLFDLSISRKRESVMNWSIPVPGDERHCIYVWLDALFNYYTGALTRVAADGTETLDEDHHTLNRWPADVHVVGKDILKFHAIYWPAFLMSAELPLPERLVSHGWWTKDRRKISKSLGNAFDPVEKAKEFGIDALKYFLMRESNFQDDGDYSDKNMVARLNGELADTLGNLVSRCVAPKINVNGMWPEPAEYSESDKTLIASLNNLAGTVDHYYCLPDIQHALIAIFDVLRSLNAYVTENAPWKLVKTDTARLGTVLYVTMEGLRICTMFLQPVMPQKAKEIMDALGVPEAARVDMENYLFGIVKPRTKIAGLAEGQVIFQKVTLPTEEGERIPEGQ
# [15] = test system: N/A; assay: Trypanosoma cruzi proteasome luciferase counter-screen; type: functional; parameters: scale not given: direction of the effect not stated beside the values; details: 9.37 µM
# Sequence of Protein translocase subunit SecA (Escherichia coli (strain K12)) (P10408 whole entry): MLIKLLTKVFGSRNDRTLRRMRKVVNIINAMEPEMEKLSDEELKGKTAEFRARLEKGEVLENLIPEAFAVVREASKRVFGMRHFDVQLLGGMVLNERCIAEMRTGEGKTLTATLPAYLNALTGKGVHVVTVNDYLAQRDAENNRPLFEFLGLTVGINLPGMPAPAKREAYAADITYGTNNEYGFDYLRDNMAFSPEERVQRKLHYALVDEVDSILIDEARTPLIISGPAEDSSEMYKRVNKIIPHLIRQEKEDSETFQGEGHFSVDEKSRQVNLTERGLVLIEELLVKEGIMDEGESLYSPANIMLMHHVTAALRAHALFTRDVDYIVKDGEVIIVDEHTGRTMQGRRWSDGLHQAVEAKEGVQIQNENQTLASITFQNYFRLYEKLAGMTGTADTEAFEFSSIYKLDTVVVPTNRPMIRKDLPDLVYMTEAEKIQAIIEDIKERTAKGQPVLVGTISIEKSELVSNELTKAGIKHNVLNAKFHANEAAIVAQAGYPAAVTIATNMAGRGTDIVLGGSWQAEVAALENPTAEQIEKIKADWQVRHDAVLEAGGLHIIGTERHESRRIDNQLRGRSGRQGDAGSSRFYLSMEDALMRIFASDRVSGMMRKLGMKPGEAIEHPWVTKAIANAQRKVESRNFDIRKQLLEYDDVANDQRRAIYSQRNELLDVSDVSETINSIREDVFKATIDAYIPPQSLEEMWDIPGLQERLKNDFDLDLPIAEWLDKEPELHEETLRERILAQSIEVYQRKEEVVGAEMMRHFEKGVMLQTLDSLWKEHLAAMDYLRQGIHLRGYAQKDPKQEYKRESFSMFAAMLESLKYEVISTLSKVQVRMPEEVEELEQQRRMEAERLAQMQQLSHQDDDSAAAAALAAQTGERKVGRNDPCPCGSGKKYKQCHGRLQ
# Sequence of Chromo domain-containing protein 1 (Saccharomyces cerevisiae (strain ATCC 204508 / S288c) (Baker's yeast)) (P32657 whole entry, the tested form may be a part): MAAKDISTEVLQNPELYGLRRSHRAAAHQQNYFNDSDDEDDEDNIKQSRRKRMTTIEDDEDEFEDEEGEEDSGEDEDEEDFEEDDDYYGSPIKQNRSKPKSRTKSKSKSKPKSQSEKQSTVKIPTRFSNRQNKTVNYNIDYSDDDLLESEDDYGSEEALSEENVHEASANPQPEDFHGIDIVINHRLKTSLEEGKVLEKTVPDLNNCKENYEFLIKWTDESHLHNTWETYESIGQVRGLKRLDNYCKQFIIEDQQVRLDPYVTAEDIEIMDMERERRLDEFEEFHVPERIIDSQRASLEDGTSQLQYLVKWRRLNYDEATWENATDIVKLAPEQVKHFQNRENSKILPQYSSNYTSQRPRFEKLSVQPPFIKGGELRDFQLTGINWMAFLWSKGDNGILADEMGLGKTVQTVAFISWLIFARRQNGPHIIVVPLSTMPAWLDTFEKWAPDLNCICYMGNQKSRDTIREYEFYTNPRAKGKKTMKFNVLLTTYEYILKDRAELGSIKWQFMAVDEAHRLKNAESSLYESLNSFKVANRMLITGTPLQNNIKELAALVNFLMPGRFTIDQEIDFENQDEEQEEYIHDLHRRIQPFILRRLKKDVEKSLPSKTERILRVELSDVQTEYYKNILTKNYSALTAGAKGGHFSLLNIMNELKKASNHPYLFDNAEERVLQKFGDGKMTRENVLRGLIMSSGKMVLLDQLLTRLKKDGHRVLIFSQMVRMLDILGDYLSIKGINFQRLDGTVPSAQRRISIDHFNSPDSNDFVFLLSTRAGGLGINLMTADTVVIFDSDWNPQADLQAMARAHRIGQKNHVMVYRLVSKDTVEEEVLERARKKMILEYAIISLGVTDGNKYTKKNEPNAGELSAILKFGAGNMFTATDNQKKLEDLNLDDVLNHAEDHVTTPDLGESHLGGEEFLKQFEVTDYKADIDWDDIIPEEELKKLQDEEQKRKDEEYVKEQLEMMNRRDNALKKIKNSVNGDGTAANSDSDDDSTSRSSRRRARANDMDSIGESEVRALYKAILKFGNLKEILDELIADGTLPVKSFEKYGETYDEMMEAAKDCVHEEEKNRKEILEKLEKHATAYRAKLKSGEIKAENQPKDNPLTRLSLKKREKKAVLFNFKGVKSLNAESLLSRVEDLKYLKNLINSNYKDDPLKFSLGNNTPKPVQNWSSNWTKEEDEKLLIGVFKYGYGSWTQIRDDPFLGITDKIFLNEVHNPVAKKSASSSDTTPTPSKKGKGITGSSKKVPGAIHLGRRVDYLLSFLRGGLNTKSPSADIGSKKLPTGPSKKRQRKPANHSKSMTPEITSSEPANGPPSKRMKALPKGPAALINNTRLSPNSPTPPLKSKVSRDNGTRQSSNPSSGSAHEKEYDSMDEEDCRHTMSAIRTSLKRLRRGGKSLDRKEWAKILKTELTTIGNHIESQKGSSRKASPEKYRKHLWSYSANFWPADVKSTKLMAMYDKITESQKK
# Sequence of Sialic acid-binding Ig-like lectin 9 (Homo sapiens) (Q9Y336 whole entry): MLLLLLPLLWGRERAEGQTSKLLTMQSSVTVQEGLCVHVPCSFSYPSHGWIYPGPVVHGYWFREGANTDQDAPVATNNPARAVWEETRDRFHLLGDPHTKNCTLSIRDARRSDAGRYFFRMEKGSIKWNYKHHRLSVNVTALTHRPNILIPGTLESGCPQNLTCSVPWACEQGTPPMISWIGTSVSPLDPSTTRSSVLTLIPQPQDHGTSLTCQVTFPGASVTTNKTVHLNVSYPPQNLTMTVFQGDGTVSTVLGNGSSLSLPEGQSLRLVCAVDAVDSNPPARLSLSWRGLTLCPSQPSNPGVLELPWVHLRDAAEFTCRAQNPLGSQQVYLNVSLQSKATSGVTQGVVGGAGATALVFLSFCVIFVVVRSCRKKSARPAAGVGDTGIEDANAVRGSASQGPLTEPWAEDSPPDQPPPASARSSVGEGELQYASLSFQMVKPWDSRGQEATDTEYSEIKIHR
Structure (SMILES),Percent Effect [1],Percent Effect [2],Percent Effect [3],Percent Effect [4],Percent Effect [5],Percent Effect [6],Percent Effect [7],Percent Effect [8],Percent Effect [9],Percent Effect [10],Percent Effect [11],Percent Effect [12],Percent Effect [13],PXC50 ([14]; MAX_EFFECT 6.355140187),PXC50 ([14]; MAX_EFFECT 7.256235828),Percent Effect [15]
O=C(N[C@H]1CN[C@H]2CCCO[C@H]21)c1cscn1,1.11%,21.9%,4.92%,-4.2%,5.27%,0%,-1.6%,18.6%,4.9%,-0.964%,7.29%,13.6%,-4.35%,–,–,–
OCCN1CCC(F)(F)C2(CCN(c3cccnc3)C2)C1 (centres undefined),–,–,–,–,–,–,–,–,–,–,–,–,–,< 4,< 4,–
CO[C@@H]1CN(Cc2scnc2C)[C@@H]2CCCO[C@@H]21,-5.71%,2.7%,-1.4%,-6.24%,4.17%,2.25%,3.72%,82% and 78.2% and 80%,-7.25%,8.62%,6.45%,8.64%,-1.19%,–,–,19.6% and 16.4%
